Changes are numbered by the printed parent chain.

Holding throughout (assay): PBM; 200 nM protein, PBS
What all share (settings): dsDNA, one strand shown

The target of assay [1] is T1, NKX2-4 (Homo sapiens, UniProt Q9H2Z4 175-261, P217L).
T1 sequence: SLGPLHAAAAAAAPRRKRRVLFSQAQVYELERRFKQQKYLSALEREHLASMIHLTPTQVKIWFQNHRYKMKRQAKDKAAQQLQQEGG

Assay [2] concerns the target T2, NKX2-4 (Homo sapiens, UniProt Q9H2Z4 175-261, T231S).
T2 sequence: T1 sequence with L43P, T57S

Assay [3] concerns the target T3, NKX2-4 (Homo sapiens, UniProt Q9H2Z4 175-261).
T3 sequence: T1 sequence with L43P

Assay [4] deals with T4, NKX2-4 (Homo sapiens, UniProt Q9H2Z4 175-261, R246Q).
T4 sequence: T1 sequence with L43P, R72Q

Regarding AGTACTCA, the binding signal with NKX2-4 [1] was 12.5 upbm affinity estimate (log intensity, higher = more binding, comparable within an allelic series); in the assay with NKX2-4 [2], 12.9 upbm affinity estimate (log intensity, higher = more binding, comparable within an allelic series); with NKX2-4 [3] it was 12.4 upbm affinity estimate (log intensity, higher = more binding, comparable within an allelic series); in the assay with NKX2-4 [4], 12.9 upbm affinity estimate (log intensity, higher = more binding, comparable within an allelic series).

As to TGCCCCCA, the binding signal was 9.77 upbm affinity estimate (log intensity, higher = more binding, comparable within an allelic series) in the assay with NKX2-4 [1]; 9.8 upbm affinity estimate (log intensity, higher = more binding, comparable within an allelic series) with NKX2-4 [2]; 9.76 upbm affinity estimate (log intensity, higher = more binding, comparable within an allelic series) with NKX2-4 [3]; 9.88 upbm affinity estimate (log intensity, higher = more binding, comparable within an allelic series) in the assay with NKX2-4 [4].

Regarding CCTCTTCA, the binding signal with NKX2-4 [1] is 12.5 upbm affinity estimate (log intensity, higher = more binding, comparable within an allelic series); in the assay with NKX2-4 [2], 12.8 upbm affinity estimate (log intensity, higher = more binding, comparable within an allelic series); with NKX2-4 [3], 12.4 upbm affinity estimate (log intensity, higher = more binding, comparable within an allelic series); in the assay with NKX2-4 [4], 13 upbm affinity estimate (log intensity, higher = more binding, comparable within an allelic series).

For the sequence CACCCGTA, the binding signal is 9.75 upbm affinity estimate (log intensity, higher = more binding, comparable within an allelic series) with NKX2-4 [1]; 9.83 upbm affinity estimate (log intensity, higher = more binding, comparable within an allelic series) with NKX2-4 [2]; 9.77 upbm affinity estimate (log intensity, higher = more binding, comparable within an allelic series) with NKX2-4 [3]; 9.74 upbm affinity estimate (log intensity, higher = more binding, comparable within an allelic series) with NKX2-4 [4].

With GCTGTGCA, the binding signal was 9.63 upbm affinity estimate (log intensity, higher = more binding, comparable within an allelic series) in the assay with NKX2-4 [1]; 9.66 upbm affinity estimate (log intensity, higher = more binding, comparable within an allelic series) with NKX2-4 [2]; 9.61 upbm affinity estimate (log intensity, higher = more binding, comparable within an allelic series) with NKX2-4 [3]; 9.6 upbm affinity estimate (log intensity, higher = more binding, comparable within an allelic series) with NKX2-4 [4].

With ACCGTTAC, the binding signal in the assay with NKX2-4 [1] was 9.89 upbm affinity estimate (log intensity, higher = more binding, comparable within an allelic series); with NKX2-4 [2], 9.95 upbm affinity estimate (log intensity, higher = more binding, comparable within an allelic series); with NKX2-4 [3] it was 9.88 upbm affinity estimate (log intensity, higher = more binding, comparable within an allelic series); with NKX2-4 [4], 9.92 upbm affinity estimate (log intensity, higher = more binding, comparable within an allelic series).

For the sequence CCACTCCA, the binding signal is 12.5 upbm affinity estimate (log intensity, higher = more binding, comparable within an allelic series) with NKX2-4 [1]; 12.8 upbm affinity estimate (log intensity, higher = more binding, comparable within an allelic series) with NKX2-4 [2]; 12.3 upbm affinity estimate (log intensity, higher = more binding, comparable within an allelic series) with NKX2-4 [3]; 12.9 upbm affinity estimate (log intensity, higher = more binding, comparable within an allelic series) in the assay with NKX2-4 [4].

CTACTTCA: the binding signal with NKX2-4 [1] was 12.4 upbm affinity estimate (log intensity, higher = more binding, comparable within an allelic series); in the assay with NKX2-4 [2], 12.6 upbm affinity estimate (log intensity, higher = more binding, comparable within an allelic series); with NKX2-4 [3] it was 12.2 upbm affinity estimate (log intensity, higher = more binding, comparable within an allelic series); in the assay with NKX2-4 [4], 12.8 upbm affinity estimate (log intensity, higher = more binding, comparable within an allelic series).

In the case of GATCGGCC, the binding signal with NKX2-4 [1] is 9.8 upbm affinity estimate (log intensity, higher = more binding, comparable within an allelic series); with NKX2-4 [2], 9.89 upbm affinity estimate (log intensity, higher = more binding, comparable within an allelic series); with NKX2-4 [3] it was 9.87 upbm affinity estimate (log intensity, higher = more binding, comparable within an allelic series); with NKX2-4 [4], 9.9 upbm affinity estimate (log intensity, higher = more binding, comparable within an allelic series).

Turning to AGGCGGGC, the binding signal with NKX2-4 [1] is 9.12 upbm affinity estimate (log intensity, higher = more binding, comparable within an allelic series); with NKX2-4 [2] it was 8.97 upbm affinity estimate (log intensity, higher = more binding, comparable within an allelic series); with NKX2-4 [3] it was 9.16 upbm affinity estimate (log intensity, higher = more binding, comparable within an allelic series); in the assay with NKX2-4 [4] it was 9.08 upbm affinity estimate (log intensity, higher = more binding, comparable within an allelic series).

In the case of GCACTCGA, the binding signal with NKX2-4 [1] is 12.5 upbm affinity estimate (log intensity, higher = more binding, comparable within an allelic series); in the assay with NKX2-4 [2] it was 13 upbm affinity estimate (log intensity, higher = more binding, comparable within an allelic series); with NKX2-4 [3], 12.5 upbm affinity estimate (log intensity, higher = more binding, comparable within an allelic series); in the assay with NKX2-4 [4], 13.1 upbm affinity estimate (log intensity, higher = more binding, comparable within an allelic series).

For the sequence GCACTACA, the binding signal in the assay with NKX2-4 [1] is 11.7 upbm affinity estimate (log intensity, higher = more binding, comparable within an allelic series); in the assay with NKX2-4 [2], 11.7 upbm affinity estimate (log intensity, higher = more binding, comparable within an allelic series); in the assay with NKX2-4 [3] it was 11.6 upbm affinity estimate (log intensity, higher = more binding, comparable within an allelic series); with NKX2-4 [4] it was 11.9 upbm affinity estimate (log intensity, higher = more binding, comparable within an allelic series).

For the sequence CCAGAGAC, the binding signal in the assay with NKX2-4 [1] is 9.71 upbm affinity estimate (log intensity, higher = more binding, comparable within an allelic series); in the assay with NKX2-4 [2], 9.67 upbm affinity estimate (log intensity, higher = more binding, comparable within an allelic series); with NKX2-4 [3] it was 9.71 upbm affinity estimate (log intensity, higher = more binding, comparable within an allelic series); with NKX2-4 [4], 9.63 upbm affinity estimate (log intensity, higher = more binding, comparable within an allelic series).

CAGTGCGC: the binding signal with NKX2-4 [1] is 9.85 upbm affinity estimate (log intensity, higher = more binding, comparable within an allelic series); with NKX2-4 [2], 9.8 upbm affinity estimate (log intensity, higher = more binding, comparable within an allelic series); in the assay with NKX2-4 [3] it was 9.86 upbm affinity estimate (log intensity, higher = more binding, comparable within an allelic series); with NKX2-4 [4] it was 9.79 upbm affinity estimate (log intensity, higher = more binding, comparable within an allelic series).

Take GAGTACTC: the binding signal was 12.4 upbm affinity estimate (log intensity, higher = more binding, comparable within an allelic series) in the assay with NKX2-4 [1]; 12.8 upbm affinity estimate (log intensity, higher = more binding, comparable within an allelic series) with NKX2-4 [2]; 12.3 upbm affinity estimate (log intensity, higher = more binding, comparable within an allelic series) with NKX2-4 [3]; 12.9 upbm affinity estimate (log intensity, higher = more binding, comparable within an allelic series) in the assay with NKX2-4 [4].

Regarding AAAGTAGC, the binding signal with NKX2-4 [1] is 11.5 upbm affinity estimate (log intensity, higher = more binding, comparable within an allelic series); with NKX2-4 [2] it was 11.9 upbm affinity estimate (log intensity, higher = more binding, comparable within an allelic series); with NKX2-4 [3] it was 11.5 upbm affinity estimate (log intensity, higher = more binding, comparable within an allelic series); with NKX2-4 [4] it was 11.7 upbm affinity estimate (log intensity, higher = more binding, comparable within an allelic series).

ATTTAGTG: the binding signal with NKX2-4 [1] was 11.4 upbm affinity estimate (log intensity, higher = more binding, comparable within an allelic series); in the assay with NKX2-4 [2], 11.6 upbm affinity estimate (log intensity, higher = more binding, comparable within an allelic series); in the assay with NKX2-4 [3] it was 11.4 upbm affinity estimate (log intensity, higher = more binding, comparable within an allelic series); with NKX2-4 [4], 11.5 upbm affinity estimate (log intensity, higher = more binding, comparable within an allelic series).

These data come from PMC11006913.
